Most compounds without a hit are left out; they make up all but 7.4% or so of the library.
NPR1 antag = antagonists of human natriuretic peptide receptor Npr1 | 76,000 compounds, 1.6% hits | AID 1347048 | Potency, µM (highest dose often 46.3 µM), hits mostly inhibitors | HEK293 hNpr1 GloSensor cGMP, ANP-stimulated luminescence; calls by dose curve; note: nearly all actives have a fitted effect of over 60% in size
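HEK293 cells stably expressing human Npr1 and cGMP GloSensor pGS-40F, loaded 2 h with 2% GloSensor reagent, given compound 30 min at room temperature. Luminescence read before and 20 min after 0.1 nM hNppA.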
Luciferase inh = Photinus pyralis luciferase inhibition. Potency, µM (doses to about 115 µM), most hits filed as inhibitors. AID 1347043. purified P. pyralis luciferase, luminescence, biochemical. P08659. 76,000 compounds, 2.5% hits; note: nearly all actives have a fitted effect of over 65% in size
Target sequence (P08659 whole entry, looked up): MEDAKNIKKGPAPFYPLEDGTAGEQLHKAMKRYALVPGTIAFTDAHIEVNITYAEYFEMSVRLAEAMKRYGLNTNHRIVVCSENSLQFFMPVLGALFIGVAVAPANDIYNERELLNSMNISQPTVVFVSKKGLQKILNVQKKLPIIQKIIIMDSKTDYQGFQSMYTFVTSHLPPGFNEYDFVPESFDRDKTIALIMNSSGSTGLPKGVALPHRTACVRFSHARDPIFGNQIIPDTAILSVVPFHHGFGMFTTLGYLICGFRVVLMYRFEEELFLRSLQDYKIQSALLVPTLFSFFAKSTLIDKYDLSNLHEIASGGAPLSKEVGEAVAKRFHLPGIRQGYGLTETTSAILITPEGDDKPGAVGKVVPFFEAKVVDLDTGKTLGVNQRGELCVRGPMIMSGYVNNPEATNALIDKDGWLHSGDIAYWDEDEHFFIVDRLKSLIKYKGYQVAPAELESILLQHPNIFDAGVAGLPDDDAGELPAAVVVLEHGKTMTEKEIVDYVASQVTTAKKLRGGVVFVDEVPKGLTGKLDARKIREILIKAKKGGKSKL
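Biochemical qHTS: compound (6-point titration) added to 10uM D-luciferin plus 10uM ATP in Tris acetate pH 7.5 buffer with Mg, Tween-20 and BSA, then purified enzyme at 10nM; light output imaged.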
NIH3T3 tox = cytotoxic compounds in NIH 3T3 cells; Potency, µM (series often up to 96.7 µM), usual class: inhibitors; 94,000 compounds, 4.3% hits; NIH 3T3 viability, CellTiter-Glo ATP luminescence, 48-72 h; AID 1345082; note: nearly all actives have a fitted effect of over 55% in size
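Viability of NIH 3T3 cells after 48 or 72 hr compound treatment at 37 °C was assessed by CellTiter-Glo, with luminescence imaged following a 10 min room-temperature step.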
SNCA expr inhib = SNCA gene expression inhibition; HEK-293 SNCA-luciferase knock-in, luminescence, 24 h; Potency, µM (highest dose often 57.2 µM), actives largely listed as inhibitors; 140,000 compounds, 0.17% hits; AID 1671194; note: nearly all actives have a fitted effect of over 45% in size
HEK293 tox = HEK 293 cell cytotoxicity | HEK 293 viability, ATP luminescence (CellTiter-Glo), 48-72 h | Potency, µM (series often up to 115 µM), actives largely listed as inhibitors | 94,000 compounds, 6.6% hits | AID 1345083; note: nearly all actives have a fitted effect of over 60% in size
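ATP-coupled CellTiter-Glo luminescence served as viability read-out, recorded 10 min after reagent addition at room temperature. HEK 293 cells, 250 cells/well, had been incubated with pintool-transferred compound for 48 or 72 hr at 37 degree Celsius.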
HEK293 viab = reduces viability of HEK-293 SNCA reporter cells. 150,000 compounds, 0.12% hits. Potency, µM (highest dose often 57.1 µM), hits mostly cytotoxic. HEK-293-SNCA-luc viability, GF-AFC fluorescence, 24 h; note: nearly all actives have a fitted effect of over 30% in size
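HEK-293-SNCA-luc cells (1500/well) plated 24 h, then exposed 24 h to a dilution series; GF-AFC added 30 min at 37C, fluorescence 405/540 nm; normalised to medium-only and DMSO wells, Hill fit.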
NPR1 antag cnf = hNpr1 antagonism, confirmation assay; shares compounds with NPR1 antag; HEK293 hNpr1 cGMP GloSensor luminescence, ANP-stimulated; Potency, µM (titrated, usually from 57.6 µM), hits mostly inhibitors; 1,400 compounds, 76% hits; AID 1347044; calls by dose curve; note: nearly all actives have a fitted effect of over 70% in size
NPR2 antag = selectivity test of Npr1 antagonists against human Npr2; shares compounds with NPR1 antag; HEK293 hNpr2 GloSensor cGMP luminescence, CNP-stimulated; Potency, µM (top dose mostly 57.6 µM), usual class: inhibitors; 1,400 compounds, 67% hits; calls by dose curve; note: nearly all actives have a fitted effect of over 70% in size
FLuc counter = FLuc enzyme inhibition, Npr1 counter-screen. shares compounds with NPR1 antag. purified FLuc enzyme, luminescence, Km substrate. Potency, µM (series often up to 57.6 µM), most hits filed as inhibitors. 1,400 compounds, 0.7% hits. AID 1347047
GloSensor cGMP = control cell line activity, Npr1 antagonist counter-screen | shares compounds with NPR1 antag | HEK293 GloSensor cGMP, SNP-stimulated, luminescence | Potency, µM (titrated, usually from 57.6 µM), most hits filed as inhibitors | 1,400 compounds, 69% hits | AID 1347051; calls by dose curve; note: nearly all actives have a fitted effect of over 70% in size
Large screens that a line does not name were inactive (follow-up assays come after a bar, where shown); ! = a repeat was not active. Unless noted, calls come from the whole dose curve; as a rule, active = well fitted curve in the direction sought with a large enough effect; inconclusive = small, poorly fitted or top-dose-only effect, or another doubt; inactive = no such curve, though single readings can be large; an effect the other way counts as inactive or inconclusive.

O=C1NCc2ccccc2CC12CCCN2Cc1ccc(Br)cc1 (stereo not given)	NIH3T3 tox inconclusive, HEK293 tox inconclusive (no result: NPR1 antag, Luciferase inh) | NPR1 antag cnf inactive | NPR2 antag inactive | FLuc counter inactive | GloSensor cGMP inactive
COc1ccc(F)cc1-c1cccc(C(=O)NCCNC(=O)Cc2ccc(F)cc2)c1	NIH3T3 tox inconclusive, HEK293 tox inconclusive (no result: NPR1 antag, Luciferase inh)
COc1ccc(C2Cn3nnc(C(=O)N4CCN(C(=O)c5cc(C)ccc5C)CC4)c3CO2)cc1 (stereo not given)	NPR1 antag inconclusive, NIH3T3 tox inconclusive, HEK293 tox inconclusive | NPR1 antag cnf inconclusive | NPR2 antag inactive | FLuc counter inactive | GloSensor cGMP inactive
Oc1ccc(-c2nc(C3CC3)nc3c2CCN(Cc2cccc4ccccc24)CC3)cc1	NIH3T3 tox inconclusive, HEK293 tox 18µM | NPR1 antag cnf inactive | NPR2 antag inconclusive | FLuc counter inactive | GloSensor cGMP inactive
O=C1NCc2ccccc2CC12CCCN2Cc1ccc(F)cc1F (stereo not given)	NIH3T3 tox inconclusive, SNCA expr inhib inconclusive (no result: NPR1 antag, Luciferase inh)
OC1CN(Cc2ccccc2)CCN(Cc2cn[nH]c2-c2ccc(Cl)cc2)C1 (stereo not given)	NIH3T3 tox inconclusive, HEK293 tox inconclusive
CN1CC(=O)N(C2CCNC2)Cc2c1ncnc2N1CC[C@H](N(C)C)C1 (stereo not given in full)	none (no result: NPR1 antag, Luciferase inh) | NPR1 antag cnf inactive | NPR2 antag inactive | FLuc counter inactive | GloSensor cGMP inactive
CN(C)CCNC(=O)c1nc2nc(-c3ccccc3)c(-c3ccc(O)c(F)c3)cc2n1C	NPR1 antag 22.4µM, NIH3T3 tox 44.7µM, HEK293 tox 70.8µM | NPR1 antag cnf 35.3µM | NPR2 antag 19.8µM | FLuc counter inactive | GloSensor cGMP inactive
CCNc1cc(N2CCC(CCC(=O)N3CCOCC3)CC2)ncn1	NIH3T3 tox inconclusive, SNCA expr inhib inconclusive, HEK293 tox inconclusive
COc1ccc(C(=O)Nc2ccc(-c3noc([C@@H]4CCCN4Cc4ccco4)n3)cn2)cc1	NPR1 antag 13µM, NIH3T3 tox inconclusive, HEK293 tox inconclusive | NPR1 antag cnf 14µM | NPR2 antag 19µM | FLuc counter inconclusive | GloSensor cGMP 17µM
Cc1ccc(-c2ncc(C(=O)NCc3ccccc3Cl)c(-c3ccncc3)n2)cc1	NIH3T3 tox inconclusive, SNCA expr inhib inconclusive, HEK293 tox inconclusive, HEK293 viab inconclusive
O=c1[nH]c(C2CCN(Cc3ccc(-c4cccnc4)cc3)CC2)nc2ccc(F)cc12	NPR1 antag inconclusive, NIH3T3 tox 5.62µM!, HEK293 tox inconclusive | NPR1 antag cnf 19.3µM | NPR2 antag 19.3µM | FLuc counter inactive | GloSensor cGMP 17.2µM
COc1ncccc1-c1cc(C(=O)NCCN(C)C)c2c(c1)ncn2C	none (no result: NPR1 antag, Luciferase inh, NIH3T3 tox, SNCA expr inhib, HEK293 tox, HEK293 viab) | NPR1 antag cnf inactive | NPR2 antag inactive | FLuc counter inactive | GloSensor cGMP inactive
N#Cc1cccnc1N1CCC(NC(=O)c2ccc3nccn3c2)CC1	NPR1 antag 11.2µM, HEK293 tox inconclusive | NPR1 antag cnf 21.7µM | NPR2 antag 24.3µM | FLuc counter inactive | GloSensor cGMP 19.3µM
